AmpC inh no detg: qHTS Inhibitors of AmpC Beta-Lactamase (assay without detergent); hit rate 0.52% among 330,000; AID 485341, 2010; Potency, µM (series often up to 57.1 µM), actives largely listed as inhibitors; AmpC nitrocefin hydrolysis, absorbance 480 nm, 0.0001% Triton; P00811; further: nearly all actives have a fitted effect of over 20% in size
Target sequence (P00811 whole entry, looked up): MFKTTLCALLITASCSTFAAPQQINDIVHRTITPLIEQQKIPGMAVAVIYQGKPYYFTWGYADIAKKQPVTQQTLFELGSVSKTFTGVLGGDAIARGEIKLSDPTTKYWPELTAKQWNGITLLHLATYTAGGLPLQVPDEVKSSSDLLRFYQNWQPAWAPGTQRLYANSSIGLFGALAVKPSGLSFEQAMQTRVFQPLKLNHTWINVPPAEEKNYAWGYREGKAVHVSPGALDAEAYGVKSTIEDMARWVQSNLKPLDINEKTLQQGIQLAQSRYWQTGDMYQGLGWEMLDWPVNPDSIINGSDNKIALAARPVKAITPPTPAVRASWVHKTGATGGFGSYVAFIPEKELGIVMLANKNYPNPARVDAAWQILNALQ
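20 mM phosphate pH 7.0 + 0.01% (detergent screen) or 0.0001% Triton X-100; 5.3 nM AmpC reagent; cpd preinc 15 min RT; nitrocefin (800 uM stock) to start; A480 q20 s × 4 min; Activity was normalised to no-enzyme and no-compound control wells.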
SARS PLP yeast: qHTS of Yeast-based Assay for SARS-CoV PLP; S. cerevisiae expressing SARS-CoV PLpro, growth rescue; Potency, µM (series often up to 32.9 µM), hits mostly activators; hit rate 0.19% among 330,000; AID 485353, 2010; calls by dose curve; further: nearly all actives have a fitted effect of over 55% in size
Sm TGR block: qHTS Assay for the Inhibitors of Schistosoma Mansoni Peroxiredoxins; hit rate 3% among 360,000; Potency, µM (series often up to 114 µM), most hits filed as inhibitors; purified TGR, DTNB reduction, TNB absorbance 405 nm; AID 485364, 2010; further: nearly all actives have a fitted effect of over 60% in size
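TGR 20 nM + NADPH 100 uM (dispensed conc.), cpd preinc 15 min RT; start with NADPH (500 uM addition) then DTNB (15 mM addition). Kinetic TNB absorbance, 405 nm filter. Four-parameter Hill fit across titration.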
AmpC detergent: qHTS Inhibitors of AmpC Beta-Lactamase (assay with detergent); P00811; AmpC hydrolysis of nitrocefin, absorbance 480 nm, 0.01% Triton; Potency, µM (highest dose often 114 µM), most hits filed as inhibitors; hit rate 0.041% among 370,000; further: nearly all actives have a fitted effect of over 25% in size
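20 mM phosphate pH 7.0 + 0.01% (detergent screen) or 0.0001% Triton X-100; 5.3 nM AmpC reagent; cpd preinc 15 min RT; nitrocefin (800 uM stock) to start; A480 q20 s × 4 min; Activity was normalised to no-enzyme and no-compound control wells.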
Pf growth 96h: Primary qHTS for delayed death inhibitors of the malarial parasite plastid, 96 hour incubation; AID 504834, 2011; hit rate 6.9% among 320,000; P. falciparum luciferase reporter growth, 96 h; Potency, µM (top dose mostly 28.7 µM), most hits filed as inhibitors
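Infected RBCs, 2% Hct / 0.05% parasitemia final; luciferase-reporter P. falciparum; cpd 96 h, 37 C, 5% CO2; luciferase detection reagent; luminescence.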
Pf growth 48h: Primary qHTS for delayed death inhibitors of the malarial parasite plastid, 48 hour incubation | P. falciparum luciferase growth in erythrocytes, 48 h | Potency, µM (highest dose often 28.7 µM), hits mostly inhibitors | hit rate 5.9% among 310,000
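Luciferase-expressing P. falciparum in infected erythrocytes (2% hematocrit, 0.1% parasitemia final) in RPMI 1640/0.5% Albumax were exposed to compound for 48 hours at 37 C, 5% CO2; growth read as luminescence.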
Of the large screens only hits and unclear results are named; the others gave an inactive call; ! = not confirmed by another sample. The list is not random: actives were taken first. Their share in the collection is about 12%. Unless noted, the call rests on the fitted dose curve; in most records, active means well fitted curve in the direction sought with a large enough effect; inconclusive means small, poorly fitted or top-dose-only effect, or another doubt; inactive means no such curve, though single readings can be large; an effect the other way counts as inactive or inconclusive.

COc1ccc(-n2c(=O)c3c4c(sc3n(Cc3c(F)cccc3Cl)c2=O)CN(C(C)=O)CC4)cc1OC	none (no result: AmpC inh no detg, SARS PLP yeast, Pf growth 96h, Pf growth 48h)
Cn1ccsc1=NC(=O)c1ccccc1F	AmpC detergent inconclusive, Pf growth 96h inconclusive
COc1ccc(S(=O)(=O)N2CCN(C(=O)COc3ccc4c(C)cc(=O)oc4c3)CC2)cc1	Pf growth 96h 4.65µM, Pf growth 48h inconclusive
CC(C)COCC(CN(Cc1ccccc1)c1ccccc1)N1CCCC1 (centres undefined)	AmpC detergent inconclusive, Pf growth 96h inconclusive, Pf growth 48h 10.7µM
O=C(COC(=O)Cc1cccs1)Nc1ccc(OC(F)(F)F)cc1	none
COc1ccc(C2c3[nH]c4ccccc4c3C[C@H]3C(=O)N(C4CCN(Cc5ccccc5)CC4)CC(=O)N23)c(OC)c1 (some centres undefined)	Pf growth 96h 1µM, Pf growth 48h 0.83µM
COc1ccc(C2N(C(=O)CN3CCCC3)CCCN2S(=O)(=O)c2ccccc2)cc1 (centres undefined)	Pf growth 96h inconclusive, Pf growth 48h 5.2µM
CCOC(=O)c1ccccc1NC(=O)CSc1ncc(CO)n1Cc1ccc(C)cc1	none (no result: AmpC inh no detg, SARS PLP yeast, Pf growth 96h, Pf growth 48h)
CCN(CC)C(=O)CC(c1ccc2c(c1)OCO2)c1c(OC)cc(OC)c2ccc(=O)oc12 (centres undefined)	Pf growth 96h 10µM, Pf growth 48h 8.3µM
Oc1ccc(Cn2ccnc2)c2cccnc12	Sm TGR block 22.4µM, Pf growth 48h 3.7µM
Cc1cc(C)n2nnnc2c1C#N	Pf growth 96h 13µM
O=C(Nc1ccc(F)c(F)c1)c1ccc(-n2cncn2)c([N+](=O)[O-])c1	Pf growth 96h inconclusive, Pf growth 48h inconclusive
Cc1ccc(S(=O)(=O)n2ccc3c(OCCOCCSCC(NC(=O)OC(C)(C)C)C(=O)O)cccc32)cc1 (centres undefined)	Pf growth 96h 9.3µM, Pf growth 48h inconclusive
O=C(CC1SC(=Nc2cccc3ccccc23)N(Cc2ccccn2)C1=O)Nc1ccccc1Br (centres undefined)	AmpC inh no detg inconclusive, Pf growth 96h 8.3µM, Pf growth 48h 9.3µM
C/C(=N\Nc1cccc(Cl)c1)C1(C)N(O)C(C)(C)C(c2ccco2)=[N+]1[O-] (centres undefined)	Sm TGR block inconclusive, Pf growth 96h inconclusive, Pf growth 48h 7.38µM
CC(C)CCn1nc(C(=O)Nc2nc3c(s2)CCCC3)c2ccccc2c1=O	Pf growth 96h inconclusive, Pf growth 48h 10µM
c1cc(CN2CCCCC2)cc(OCCCNc2nc3ccccc3s2)c1	Pf growth 96h 4.8µM, Pf growth 48h 13µM (no result: AmpC inh no detg, SARS PLP yeast, Sm TGR block, AmpC detergent)
CC(NC(=O)C1CCN(S(=O)(=O)c2ccc3c(c2)NC(=O)CO3)CC1)c1ccccc1 (centres undefined)	none
CCCN(CCC)CCCNC(=O)c1cc2c(=O)n(C)c3ccccc3c2n1C	Sm TGR block inconclusive, AmpC detergent inconclusive, Pf growth 96h inconclusive (no result: Pf growth 48h)
O=C(Nc1cccc(C(=O)Nc2cccc(Br)c2)c1)c1ccccc1	AmpC inh no detg 14µM, AmpC detergent inconclusive, Pf growth 96h inconclusive, Pf growth 48h inconclusive
COc1ccc(N2CCN(C(=O)c3ccc(N(C)S(=O)(=O)c4ccc(C)cc4)cc3)CC2)cc1	none
O=C(NC(=S)Nc1ccccc1N1CCN(C(=O)c2ccccc2)CC1)c1ccccc1F	Pf growth 48h inconclusive
CN1CCC(=C2c3ccccc3CC(=O)c3sccc32)CC1	Sm TGR block 50µM!, Pf growth 96h 10µM, Pf growth 48h 15µM
CN(C)c1ccc(C(CNC(=O)COc2ccc(Cl)cc2)N2CCCC2)cc1 (centres undefined)	Pf growth 96h 6.57µM
CC(C)N(C(=O)Cn1cc(SCC(=O)Nc2ccccc2C(F)(F)F)c2ccccc21)C(C)C	none (no result: AmpC inh no detg, SARS PLP yeast, Pf growth 96h, Pf growth 48h)
CC1CCN(C(=O)C2CCC(CNS(=O)(=O)c3cccc4cccnc34)CC2)CC1 (centres undefined)	AmpC detergent inconclusive, Pf growth 96h 9.28µM (no result: Pf growth 48h)
COC(=O)c1ccccc1NC(=O)Cn1c(CCC(=O)O)ccc1-c1ccc(C)cc1	none (no result: AmpC inh no detg, SARS PLP yeast, Pf growth 96h, Pf growth 48h)
COc1ccccc1N(CC(=O)NCc1ccco1)S(=O)(=O)c1ccc(C)cc1	Sm TGR block 40µM, AmpC detergent inconclusive
Cc1cc(C(=O)Nc2ccccc2Cl)n(-c2ccccc2)n1	none
COc1cc2c(cc1Cl)/C(=C\CCN(C)C)c1ccccc1S2	Sm TGR block 28.2µM, Pf growth 96h 10.4µM, Pf growth 48h 10.4µM
Oc1cc(Cl)ccc1Oc1ccc(Cl)cc1Cl	Pf growth 96h 6µM, Pf growth 48h 9.5µM (no result: AmpC inh no detg, SARS PLP yeast, Sm TGR block, AmpC detergent)
N=c1c(C(=O)NCc2ccc3c(c2)OCO3)cc2c(=O)n3ccccc3nc2n1Cc1cccnc1	Pf growth 48h 10.4µM
CC1CCN(CCCC(=O)c2ccc(F)cc2)CC1	Pf growth 96h inconclusive (no result: AmpC inh no detg, SARS PLP yeast, Sm TGR block, AmpC detergent)
CC(c1ccccc1)n1c(N2CCNCC2)nc2c1c(=O)[nH]c(=O)n2C (centres undefined)	Sm TGR block inconclusive, Pf growth 48h 8.3µM
COc1ccccc1/C=C/C(=O)NNC(=O)c1cc(C)oc1C	Pf growth 48h inconclusive
COc1ccc([C@]23Cc4c(ccc5ccccc45)C(O2)C2=C(CC4(CCCCC4)OC2=O)O3)cc1	Pf growth 96h inconclusive
Cc1nn(-c2ccccc2)c2c1C(c1ccc(O)c(O)c1)N1C(=N2)C(Nc2ccccc2)=Nc2ccccc21 (centres undefined)	Pf growth 96h 10.4µM, Pf growth 48h 10.4µM
COc1ccc(-c2onc3ccc(Cl)cc23)cc1	Sm TGR block inconclusive, Pf growth 96h inconclusive (no result: Pf growth 48h)
CCOC(=O)c1c(C)[nH]c(C)c1S(=O)(=O)N1CCN(c2ccccc2OC)CC1	none (no result: AmpC inh no detg, SARS PLP yeast, Pf growth 96h, Pf growth 48h)
CCN(CCCNC(=O)Cn1ncc2c3ccccc3n(C)c2c1=O)c1cccc(C)c1	none (no result: AmpC inh no detg, SARS PLP yeast, Pf growth 96h, Pf growth 48h)
CN(C(=O)c1ccc(NC(=O)Cc2cccc(NC(=O)C3CCCN(C(=O)C4CCC4)C3)c2)cc1)C1CCCC1 (centres undefined)	Pf growth 96h inconclusive, Pf growth 48h 11.7µM
COc1ccc(Nc2nc3c(S(=O)(=O)c4ccc(Br)cc4)nnn3c3ccsc23)c(OC)c1	none (no result: AmpC inh no detg, SARS PLP yeast, Pf growth 96h, Pf growth 48h)
OC(CN1CCN(Cc2ccccc2)CC1)Cn1c2ccccc2c2ccccc21 (centres undefined)	Pf growth 48h 2.62µM
COc1cccc(C(=O)Nc2ccc(C(=O)OCc3cc(=O)n4nc(C5CC5)sc4n3)cc2)c1	none (no result: AmpC inh no detg, SARS PLP yeast, Pf growth 96h, Pf growth 48h)
CCOc1cc(CN2CCCC(CNC(=O)c3ccc(F)cc3)C2)ccc1OC (centres undefined)	Pf growth 96h inconclusive, Pf growth 48h inconclusive
CCOc1ccccc1NC(=O)COc1cccc2c(=O)n(CCOC)ccc12	none (no result: AmpC inh no detg, SARS PLP yeast, Pf growth 96h, Pf growth 48h)

Source: PubChem BioAssay
